Most compounds without a hit are left out; they make up all but 1.6% or so of the library.
KCNQ2 enhance: KCNQ2 (rat) channel potentiation | O88943 | AID 2239 | CHO-K1 KCNQ2, FluxOR thallium flux fluorescence; hits give high values | B-score at 10 µM | actives 0.54% (n = 310,000);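 active = fluorescence ratio B-score at least 3 SD of library B-scores, with initial fluorescence B-score within 3 of them, cut at about 5.3 in these data; same plate scores as AID 2156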;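 also: B-score of peak minus minimum over baseline fluorescence ratio after K+ and Tl+ stimulus; positive B-score means potentiation of KCNQ2 with more thallium influx and brighter signal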
KCNQ2 block: blocks the rat KCNQ2 potassium channel; O88943; CHO-K1 KCNQ2, FluxOR thallium flux, 20 min; hits give low values; B-score at 10 µM; actives 1.1% (n = 310,000); AID 2156;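 active = fluorescence ratio B-score at most minus 3 library SDs, with starting brightness B-score within 2 library SDs, cut at about -5.5 in these data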
Kir21 confirm: confirmation of mouse Kir2.1 potassium channel inhibitors; Tl flux remaining, % of negative control (hits give low values), % at 10 µM; AID 2032; shares compounds with KCNQ2 enhance; Kir2.1-expressing cells, FluxOR thallium flux fluorescence; hits give low values; actives 41% (n = 2,300);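 active = Primary-screen hit whose thallium flux fell at least 3 control SD below untreated wells in both duplicates, with normal baseline fluorescence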;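 also: 0% = blank wells without stimulus and 100% = stimulated no-compound controls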
HEK293 ctr: parental HEK293 activity in Kir2.1 inhibitor counter-screen; shares compounds with KCNQ2 enhance; parental HEK293 cells, FluxOR thallium flux fluorescence; 0% = unstimulated blank wells; FluxOR signal as % of negative control (100 = no effect), % at 10 µM; actives 19% (n = 2,300); AID 2105;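 active = dye signal at least 3 control SD above or below untreated wells in both duplicates, raw fluorescence within 3, either direction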;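 also: percent is based on the flux ratio of peak minus minimum fluorescence over baseline F0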
CHO-K1 ctr: parental CHO-K1 activity in KCNQ2 potentiator counter-screen | AID 2282 | shares compounds with KCNQ2 enhance | activity increase over 3SD of controls, % at 10 µM | actives 43% (n = 1,200) | parental CHO-K1 cells, FluxOR thallium flux fluorescence; zero = vehicle mean+3SD, 100% = vehicle-minus-blank window;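 active = signal rise of at least 3 SD above the untreated control mean, in both duplicate wells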;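 also: counter screen of KCNQ2 potentiator hits so any rise reflects channel-independent effects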
KCNQ1 sel pot: human KCNQ1 counter-target activity of KCNQ2 potentiators | shares compounds with KCNQ2 enhance | CHO KCNQ1 stable, FluxOR thallium flux fluorescence; beyond 3SD, as % of vehicle-control signal | activation over 3SD threshold, % at 10 µM | actives 28% (n = 1,200) | AID 2283;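 active = fluorescence ratio rise of at least 3 SD of vehicle wells above their mean, in both replicate wells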;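 also: 0% = vehicle mean plus 3 SD and 100% = vehicle minus unstimulated blank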
KCNQ2 pot confirm: confirmation of rat KCNQ2 potassium channel potentiators; CHO-KCNQ2 cells, FluxOR thallium flux fluorescence; potentiation, less the hit threshold, % at 10 µM; AID 2287; actives 68% (n = 1,200); shares compounds with KCNQ2 enhance;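 active = fluorescence ratio rising 3 SD or more over the vehicle control mean in both replicates, plus primary screen hit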;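 also: peak minus minimum thallium fluorescence divided by baseline after K/Tl stimulus; 0% = vehicle mean plus 3 SD and 100% = vehicle minus unstimulated blank difference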
Kir2-1 sel: selectivity of KCNQ2 potentiators: effect on mouse Kir2.1. activity over 3SD threshold, % at 10 µM. actives 2% (n = 1,200). shares compounds with KCNQ2 enhance. HEK293 Kir2.1, FluxOR thallium flux fluorescence;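 active = fluorescence ratio rise of at least 3 SD above the vehicle-control mean, seen in both replicates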;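 also: 0% = vehicle mean plus 3 SD and 100% = vehicle minus no-stimulus blank window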
KCNQ2 W236L MoA: rat KCNQ2 W236L mutant potentiation by KCNQ2 potentiators. shares compounds with KCNQ2 enhance. CHO KCNQ2-W236L, automated patch clamp current. current increase over 3SD of negative controls (%), hits give high values, % at 25 µM. actives 10% (n = 940). AID 2558;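 active = current increase at least 3 SD of the untreated controls above them in both duplicate recordings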
Target sequence (O88943 whole entry W236L, looked up): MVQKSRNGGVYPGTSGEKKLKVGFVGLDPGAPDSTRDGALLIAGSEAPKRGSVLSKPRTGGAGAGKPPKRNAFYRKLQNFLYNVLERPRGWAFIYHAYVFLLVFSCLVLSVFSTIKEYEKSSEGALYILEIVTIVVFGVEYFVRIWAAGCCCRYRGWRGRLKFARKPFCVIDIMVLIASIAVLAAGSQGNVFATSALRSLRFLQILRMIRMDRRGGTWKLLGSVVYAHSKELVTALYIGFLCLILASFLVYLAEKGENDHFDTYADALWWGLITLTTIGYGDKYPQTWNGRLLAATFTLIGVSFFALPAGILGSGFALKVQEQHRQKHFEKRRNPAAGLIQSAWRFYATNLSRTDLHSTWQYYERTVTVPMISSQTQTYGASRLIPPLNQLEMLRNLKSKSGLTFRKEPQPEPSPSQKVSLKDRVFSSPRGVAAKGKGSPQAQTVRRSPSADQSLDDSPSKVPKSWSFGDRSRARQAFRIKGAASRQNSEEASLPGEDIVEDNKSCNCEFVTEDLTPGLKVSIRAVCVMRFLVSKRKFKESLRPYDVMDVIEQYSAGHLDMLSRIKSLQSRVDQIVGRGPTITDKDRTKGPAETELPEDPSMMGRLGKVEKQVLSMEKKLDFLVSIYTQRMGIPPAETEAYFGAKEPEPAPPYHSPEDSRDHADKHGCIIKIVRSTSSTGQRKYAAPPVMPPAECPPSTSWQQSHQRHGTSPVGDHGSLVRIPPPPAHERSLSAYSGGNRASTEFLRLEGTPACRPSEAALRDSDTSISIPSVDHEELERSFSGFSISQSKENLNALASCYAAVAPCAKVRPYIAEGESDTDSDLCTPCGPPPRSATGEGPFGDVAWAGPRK
An asterisk follows results filed as active; i = inactive; . = no result shown.

SMILES	KCNQ2 enhance	KCNQ2 block	Kir21 confirm	HEK293 ctr	others
N#Cc1cc([N+](=O)[O-])cnc1NCC(O)CO (configuration not stated)	1.16	i	.	.
COc1ccc(C(=O)Nc2ccnc(-c3cccnc3)n2)cc1	5.34*	i	i	i	CHO-K1 ctr=-4.1;KCNQ1 sel pot=-16.3;KCNQ2 pot confirm=-5.6;Kir2-1 sel=-15.9
CCN1CCN(S(=O)(=O)c2ccc(Cl)c(C(=O)Nc3ccccc3N3CCCC3)c2)CC1	.	i	.	.
COC(=O)c1cc(CSC(=N)N)ccc1OCCC(C)C	0.96	i	29.0%*	i
Cc1ccc(C)c(CN2CCCN(Cc3cc(C)ccc3C)S2(=O)=O)c1	.	i	.	.
COc1cccc(C(=O)NC(=S)N2c3ccccc3CC2C)c1OC (configuration not stated)	0.66	i	.	.
CC(=O)N1CCN(C(=O)c2ccc(S(=O)(=O)Nc3cccc(C(F)(F)F)c3)cc2)CC1	0.66	i	i	i
CN(CCC(=O)Nc1ccc(Cl)cc1)Cc1ccccc1	2.34	i	.	.
CCC(=O)N(CCC(c1ccco1)C(C)C)Cc1ccccc1 (configuration not stated)	.	i	50.0%*	68.5%*
Cn1c(CNc2nc3ccccc3n2C)nc2ccccc21	.	i	.	.
CCOc1ccc(N=Nc2ccc(O)c3ncccc23)cc1	23.3*	i	i	i	CHO-K1 ctr=12.6*;KCNQ1 sel pot=11.5*;KCNQ2 pot confirm=-20.3;Kir2-1 sel=-20.9
O=C(O)CCNC(=O)c1ccc(NC(=O)Cc2ccc(Cl)cc2)cc1	.	i	.	.
CC(=O)C(Cc1ccccc1)(Cc1ccccc1)C(C)=O	0.24	i	.	.
COC(=O)c1cc(OC)c(OC)cc1NC(=O)c1cc(-c2ccccc2)nc2ccccc12	.	i	.	.
COCC1CCN(C(=O)c2cc(COc3ccc4c(c3)CCCC4)on2)C1 (configuration not stated)	0.7	i	.	.
O=C1NC2(CCSC2)C(=O)N1CC(=O)N(Cc1ccccc1)C1CCS(=O)(=O)C1 (configuration not stated)	1.75	i	.	.
CCCn1c(=N)n(CC(O)c2ccc(C)cc2)c2ccccc21 (configuration not stated)	0.93	i	60.0%*	i
Cc1cccc(NC(=S)NC(=O)c2cc(-c3ccccc3)nc3ccccc23)c1	3.53	i	.	.
COc1cccc(-c2cc(C(=O)Nc3cccnc3)c3ccccc3n2)c1	.	i	.	.
COc1cc(-c2cc(C(=O)Nc3ccc(S(N)(=O)=O)cc3)c3ccccc3n2)cc(OC)c1OC	.	i	.	.
CC1(C)CC(=O)C2=C(C1)OC1=C(C(=O)CC(C)(C)C1)C2c1ccc(O)cc1O	.	i	.	.
CN(C)S(=O)(=O)c1cccc(NC(=S)Nc2cc(Cl)cc(Cl)c2)c1	1.04	i	.	.
O=C(c1cc(COc2ccc3c(c2)CCCC3)on1)N1CCCC1	1.06	i	i	i
OC1(c2ccc(Br)cc2)CCN(Cc2cccc(Br)c2)CC1	.	i	20.5%*	i
N/C(=N\OC(=O)CC1CCCCC1)c1cccc(Br)c1	7.78*	i	i	i	CHO-K1 ctr=-12.6;KCNQ1 sel pot=9.5*;KCNQ2 pot confirm=21.1*;Kir2-1 sel=-42.7;KCNQ2 W236L MoA=i
SMILES	KCNQ2 enhance	KCNQ2 block	Kir21 confirm	HEK293 ctr	others
CNC(=S)NNC(=O)c1cc(-c2cccnc2)nc2ccccc12	0.68	i	.	.
Cc1ccc(CNc2ncc(-c3ccc4c(c3)OCO4)n2C)cc1	-6.01	-6.01*	22.5%*	i
CCOC(=O)C1=C(c2ccccc2)NC(=O)NC1c1ccc(OC)c(OC)c1 (configuration not stated)	.	i	.	.
Nn1c(=S)[nH]c2sc3c(c2c1=O)CCCC3	0.24	i	.	.
COc1ccc(-n2c(-c3ccc(Br)cc3)c[n+]3c2CCc2ccccc2-3)cc1	.	i	59.5%*	74.0%*
Cc1cccc(NC(=S)NCc2ccc3c(c2)OCO3)c1	0.23	i	.	.
CCNC(=S)N/N=C1\C(=O)c2cccc3cccc1c23	1.68	i	.	.
Nc1ccccc1C(=O)NCCCN1CCN(c2cccc(Cl)c2)CC1	.	i	.	.
CCOC(=O)c1c(NS(=O)(=O)c2ccc(Br)cc2)sc2c1CCC2	18.1*	i	i	255.0%*	CHO-K1 ctr=41.4*;KCNQ1 sel pot=86.6*;KCNQ2 pot confirm=58.9*;Kir2-1 sel=-26.1;KCNQ2 W236L MoA=i
CCOc1ccccc1NC(=O)c1ccc2nc[nH]c2c1	0.15	i	.	.
Cc1cc(-n2c(C)cc(C(=O)CSc3nnnn3-c3ccccc3)c2C)no1	2.95	i	.	.
CCc1ccc(C(C)NC(=O)c2cccs2)cc1 (configuration not stated)	5.29*	i	i	i	CHO-K1 ctr=-18.5;KCNQ1 sel pot=46.0*;KCNQ2 pot confirm=-1.5;Kir2-1 sel=-33.3;KCNQ2 W236L MoA=i
COC(=O)CSc1nc2c(c(-c3ccc(O)cc3)c1C#N)CCCC2	.	i	.	.
CN1CCN(S(=O)(=O)c2cccc(C(=O)Nc3cc(C(F)(F)F)ccc3N3CCCC3)c2)CC1	.	i	.	.
O=C(COc1ncnc2ccc(Br)cc12)N1CCOCC1	0.98	i	.	.
Cc1cccc(/C=N/n2c(COc3ccccc3)n[nH]c2=S)c1	6.02*	i	i	158.5%*	CHO-K1 ctr=-8.4;KCNQ1 sel pot=-13.6;KCNQ2 pot confirm=0.0*;Kir2-1 sel=-38.4;KCNQ2 W236L MoA=i
CCCc1ccccc1OCCNS(=O)(=O)c1cc2c(cc1C)OCC(=O)N2	2.17	i	64.5%*	i
COc1ccc(CNC(=O)Cn2cc(C(F)(F)F)ccc2=O)cc1	0.17	i	.	.
O=C(CCC(=O)Nc1ccccc1Cl)NNC(=O)NC1CCCCC1	.	i	.	.
NC(=NCCc1c[nH]c2ccccc12)NC(=O)c1ccc(F)cc1	0.4	i	34.5%*	i
Fc1ccc(-n2cc(-c3ccccc3)c3c(=S)nc[nH]c32)cc1	6.36*	i	i	182.5%*	CHO-K1 ctr=-17.5;KCNQ1 sel pot=-17.4;KCNQ2 pot confirm=7.9*;Kir2-1 sel=-24.3;KCNQ2 W236L MoA=i
COCCCNC(=O)c1cn(CC(C)C)c(=O)c2c1c1ccccc1n2C	0.05	i	.	.
O=C(c1ccc(S(=O)(=O)Nc2cccc(C(F)(F)F)c2)cc1)N1CCC1	0.45	i	.	.
